Screening results as filed in PubChem BioAssay.
VP16 counter = inhibits Gal4-VP16 luciferase reporter, ROR gamma counter-screen; Potency, µM (doses to about 53.6 µM), for inactives: at the highest dose activity, negative = inhibition, usual class: inhibitors; AID 2546; Drosophila S2 Gal4-VP16 UAS-luciferase, luminescence, 20 h; actives 3.5% (n = 310,000);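 note: Gal4-VP16 expression switched on by copper sulfate through the metallothionein promoter; % is set by controls: 0 for no effect and ±100 for the full control effect; nearly all actives have a fitted effect of over 50% in size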
RORg inh = ROR gamma (mouse) transcription inhibition; Drosophila S2 Gal4-RORgamma UAS-luciferase reporter, 20 h; Potency, µM (series often up to 53.6 µM), for inactives: at the top dose activity change, negative = inhibition, hits mostly inhibitors; P51450; actives 5.4% (n = 310,000); AID 2551; note: % is set by controls: 0 for no effect and ±100 for the full control effect; nearly all actives have a fitted effect of over 60% in size
Target sequence (P51450 whole entry, looked up, the tested form may be a part): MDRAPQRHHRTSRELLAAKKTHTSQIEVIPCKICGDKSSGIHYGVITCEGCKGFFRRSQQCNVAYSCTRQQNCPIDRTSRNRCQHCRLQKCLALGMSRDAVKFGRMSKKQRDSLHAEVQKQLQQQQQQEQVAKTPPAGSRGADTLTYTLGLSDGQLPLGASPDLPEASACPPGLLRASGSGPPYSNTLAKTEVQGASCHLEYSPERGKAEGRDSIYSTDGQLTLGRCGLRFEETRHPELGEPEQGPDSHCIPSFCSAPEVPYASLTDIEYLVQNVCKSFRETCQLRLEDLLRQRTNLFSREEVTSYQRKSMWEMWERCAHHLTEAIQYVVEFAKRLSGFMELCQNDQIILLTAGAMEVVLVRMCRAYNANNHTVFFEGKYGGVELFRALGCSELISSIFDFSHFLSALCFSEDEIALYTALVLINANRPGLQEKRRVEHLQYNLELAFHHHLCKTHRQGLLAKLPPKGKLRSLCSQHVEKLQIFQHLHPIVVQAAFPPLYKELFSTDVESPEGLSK
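Drosophila Schneider cells stably carrying a metallothionein-driven Gal4 DBD–ROR gamma fusion and a UAS-Photinus luciferase reporter were exposed to compound for 1 hr, then induced with copper sulfate (700 uM final) for 20 hr at ambient temperature before luminescence reading.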
MCF10A rereplic = induces DNA re-replication in MCF 10a normal breast cells. MCF 10A DNA re-replication, Hoechst nuclear intensity, 48 h. Potency, µM (series often up to 46.1 µM), for the others: at the top dose activity, positive = re-replication, usual class: activators. actives 2.9% (n = 350,000). AID 624296; note: % of control where 0% means no effect; nearly all actives have a fitted effect of over 50% in size
SW480 rerep = induces DNA re-replication in SW480 colon adenocarcinoma cells; SW480 DNA re-replication, Hoechst DNA content imaging, 48 h; Potency, µM (series often up to 46.1 µM), inactives show at the top dose re-replication activation, usual class: activators; actives 1.8% (n = 340,000); note: % of control where 0% means no effect; nearly all actives have a fitted effect of over 55% in size
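250 cells/well; 23 nL cpd via pin tool; 48 hr, 37 C, 5% CO2; Hoechst 40 min; imager read of total nuclear intensity, ex 405/em 500-530 nm.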
ELG1 repair inh = inhibitors of ELG1-dependent DNA repair in HEK293T cells. HEK293T ELG1-luciferase reporter, luminescence, 16 h; DNA damage induced by 5-fluorouridine. Potency, µM (top dose mostly 46.1 µM), for the others: at the top dose activity change, negative = inhibition, hits mostly inhibitors. actives 2.3% (n = 330,000). AID 504467; note: % is set by controls: 0 for no effect and ±100 for the full control effect; nearly all actives have a fitted effect of over 55% in size
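DMSO vehicle served as the neutral condition. Each well held 2,000 cells given 5-fluorouridine plus compound; after 16 hr at 37 °C/5% CO2, ONE-Glo was added and luciferase measured 30 min later.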
The depositor's hits bear a star; ? = inconclusive; nt = no result given; [ ] = dose if it differs, or a comment. In the library only some 10% were active in any assay of this set; here they are far more common. Calls come from the whole dose curve; as a rule, active = well fitted curve in the direction sought with a large enough effect; inconclusive = small, poorly fitted or top-dose-only effect, or another doubt; inactive = no such curve, though single readings can be large; an effect the other way counts as inactive or inconclusive. Potency is the fitted concentration of half-maximal effect.

SMILES | VP16 counter | RORg inh | MCF10A rereplic | SW480 rerep | ELG1 repair inh
Cc1ccc(/C=N/NC(=O)c2cccnc2)s1 | -81.0% | 17.8µM* | 1.4% | 2.2% | 11.2%
CCc1ccc(C(=O)Nc2nc(C)cs2)s1 | 11.2µM* | 7.08µM* | ? | 25.9% | ?
O=C(N/N=C/c1cc(Cl)ccc1O)c1ccncc1 | ? | 3.16µM* | ? | 0.651µM* | 14.6µM*
Cc1ccc(CNC(=O)CCSCc2ccccc2C)cc1 | 0.8% | 0.3% | -3.5% | -13.1% | 3.0%
C1CCCC1 | -1.8% | 9.3% | nt | nt | nt
FC(F)C(F)(F)Oc1cccc(-c2n[nH]c(=S)n2Cc2ccccc2)c1 | nt | nt | ? | 27.4% | 1.2%
COc1ccc(/C=N/NC(=S)Nc2ccccc2)cc1COc1ccc(F)cc1F | 1µM* | 0.631µM* | ? | -0.6% | -14.9%
CCn1c(=S)[nH]c2nc3c(cc2c1=O)CCCC3 | ? | 1.58µM* | -180.1%[0.0737 µM] | 5.4% | 21.3%
CC(C)CNC(=S)Nc1ccccc1F | 4.47µM* | 6.31µM* | ? | -3.8% | 14.8%
CC(C)CC(=O)NC(NC(=S)Nc1sc2c(c1C#N)CCCC2)C(Cl)(Cl)Cl (stereo not given) | ? | 10µM* | 16.4µM* | 1.5% | -0.6%
CC(C)n1cc(CN2CCCC(C(=O)Nc3cccc(-c4cc5ccccc5[nH]4)c3)C2)cn1 (stereo not given) | 3.5% | -21.3% | 16.4µM* | ? | ?
CCc1ccc(-c2cc(C(F)(F)F)n3nc(C(=O)Nc4c(C)nn(Cc5ccc(F)cc5)c4C)cc3n2)s1 | -17.9% | 1.8% | ? | 8.2µM* | ?
O=C(c1ccccc1)c1c2c(cc3sc4ccccc4[n+]13)-c1cccc3cccc-2c13 | 10µM* | ? | ? | 7.9% | 18.4µM*
COc1ccc(C(=O)/C=C/Nc2ccc([N+](=O)[O-])cc2C)cc1OC | -18.6% | -4.4% | 11.4% | 1.6% | ?
COc1ccc(CN2C[C@H](C)[C@@H](CC(=O)NCc3ccccc3)C2=O)cc1 | -7.8% | -37.4% | -0.1% | -3.0% | -4.0%
COc1ccc(OCc2ccc(/C=N\NC(=O)c3sccc3C)o2)cc1 | ? | 11.2µM* | 0.7% | -1.0% | ?
CCN(CC)CC(C)CNC(=O)CC(C(=O)N1CCc2ccccc21)n1ccnc1 (stereo not given) | -6.8% | 11.2µM* | 5.0% | 1.3% | 13.4%
O=C(CCN1C(=O)[C@H]2CC=CC[C@H]2C1=O)NCc1nc(-c2ccc(Cl)cc2)no1 | 3.5% | 9.0% | ? | -7.2% | 1.1%
COc1cc(C2c3cc4c(cc3OC(C)(N3CCCC3)C2C)OCO4)cc(OC)c1OC (stereo not given) | nt | nt | 0.651µM* | 5.17µM* | nt
O=C(NNC(=O)c1ccccc1OCc1ccc(F)cc1)c1ccccc1O | 10µM* | 4.47µM* | -3.3% | 3.26µM* | 2.31µM*
CNC(=S)N1CCN=C1Nc1nc(C)cc(C)n1 | ? | ? | 0.8% | -14.4% | ?
COc1cc(-c2c(C#N)c(N)nc(SCc3ccncc3)c2C#N)cc(OC)c1OC | -6.4% | -15.4% | 4.7% | 3.5% | 11.2µM*
COc1ccccc1N1CCN(c2nc(C)nc3c2oc2ccccc23)CC1 | 4.0% | ? | ? | ? | ?
O=C(NC1CCCCC1)N(Cc1nc2ccccc2c(=O)[nH]1)C1CCCCC1 | -7.7% | 0.2% | 12.7% | -3.3% | ?
CC(=O)Nc1cccc(C(=O)Nc2ccc(S(=O)(=O)N3CCCCC3)cc2)c1 | nt | nt | 0.0% | -1.4% | 5.3%
SMILES | VP16 counter | RORg inh | MCF10A rereplic | SW480 rerep | ELG1 repair inh
COc1ccc(C(=O)N2CCC3(CC2)CCN(C(c2ccccc2)c2ccccc2)CC3)cc1 | -17.3% | -10.3% | nt | nt | nt
CN(CC(=O)Nc1ccc(F)cc1)C(=O)c1ccc2ccccc2n1 | nt | nt | -0.4% | 5.17µM* | -9.4%
COC(=O)c1ccc([N+](=O)[O-])c(CS(=O)(=O)c2ccc(Cl)cc2)c1 | 7.9% | 23.5% | 4.1% | 0.3% | ?
Cc1ccc2[nH]c3c(c2c1)CC/C(=C/c1ccccc1)C3=O | 6.31µM* | 3.98µM* | ? | ? | ?
CCNC(=O)c1c(C)[nH]c(C(=O)OCC)c1C | -6.1% | -13.3% | -18.1% | ? | 0.7%
CCCn1c(CN2CCN(C)CC2)nc2ccccc21 | 4.8% | 1.5% | -19.4% | -2.5% | 7.8%
